Measured values as given in PubChem BioAssay (NCATS).
Inconclusive results are not listed. Activity calls are given as the source filed them. Unless noted, calls come from the whole dose curve; as a rule, active = well fitted inhibition curve with a large enough effect; inconclusive = small, poorly fitted or top-dose-only effect; inactive = flat fitted curve, though single readings scatter.

How the values were obtained:
[1] = qHTS drug screen for cell cycle checkpoint inhibitors in PARPi-resistant BRCA-mutant ovarian cancer cell lines. (AID 1963452; calls by dose curve); conditions: PEO1/OlaR viability, CellTiter-Glo luminescence, 96 h, stronger effect = lower value
Outline: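 PEO1, PEO4 and PEO1/OlaR ovarian cancer cells, 600 per well, exposed 96 h at 37C to a dilution series. Viability read by CellTiter-Glo luminescence, normalized to DMSO and empty wells; activity summarized as Z-AUC.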

[2] = qHTS profiling for inhibitors of Plasmodium falciparum proliferation (AID 504749); note: potency is the fitted concentration of half-maximal effect;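 for activity, negative = inhibition: 0% = DMSO vehicle and full inhibition = artemisinin control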; for all read-outs here: nearly all actives have a fitted effect of over 60% in size; conditions: P. falciparum in erythrocytes, SYBR Green DNA, 72 h; for activity, negative = inhibition: at 28.7 µM (top of the series)
Outline: (§1)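 SYBR Green fluorescence (ex 485 nm, em 535 nm) reports parasite DNA after 72 h compound exposure of infected red cells at 0.3% parasitemia, 2.5% hematocrit; signal normalized to 0.29 uM artemisinin and vehicle wells.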

[3] = system: 3D7; experiment: as above; conditions: P. falciparum in erythrocytes, SYBR Green DNA, 72 h; series mostly up to 28.7 µM
Outline: as §1

[4] = system: AA1029; experiment: as above; conditions: P. falciparum in erythrocytes, SYBR Green DNA, 72 h; series mostly up to 28.7 µM
Outline: as §1

[5] = system: AS120; experiment: as above; conditions: P. falciparum in erythrocytes, SYBR Green DNA, 72 h; series mostly up to 28.7 µM
Outline: as §1

[6] = system: ATS189; experiment: as above; conditions: P. falciparum in erythrocytes, SYBR Green DNA, 72 h; series mostly up to 28.7 µM
Outline: as §1

[7] = system: ATS95; experiment: as above; conditions: P. falciparum in erythrocytes, SYBR Green DNA, 72 h; series mostly up to 28.7 µM
Outline: as §1

[8] = system: C2A; experiment: as above; conditions: P. falciparum in erythrocytes, SYBR Green DNA, 72 h; series mostly up to 28.7 µM
Outline: as §1

[9] = system: CP185; experiment: as above; conditions: P. falciparum in erythrocytes, SYBR Green DNA, 72 h; series mostly up to 28.7 µM
Outline: as §1

[10] = system: CP191; experiment: as above; conditions: P. falciparum in erythrocytes, SYBR Green DNA, 72 h; series mostly up to 28.7 µM
Outline: as §1

[11] = system: CP192; experiment: as above; conditions: P. falciparum in erythrocytes, SYBR Green DNA, 72 h; series mostly up to 28.7 µM
Outline: as §1

[12] = system: CP194; experiment: as above; conditions: P. falciparum in erythrocytes, SYBR Green DNA, 72 h; series mostly up to 28.7 µM
Outline: as §1

[13] = system: CP201; experiment: as above; conditions: P. falciparum in erythrocytes, SYBR Green DNA, 72 h; series mostly up to 28.7 µM
Outline: as §1

[14] = system: CP203; experiment: as above; conditions: P. falciparum in erythrocytes, SYBR Green DNA, 72 h; series mostly up to 28.7 µM
Outline: as §1

[15] = system: CP211; experiment: as above; conditions: P. falciparum in erythrocytes, SYBR Green DNA, 72 h; series mostly up to 28.7 µM
Outline: as §1

[16] = qHTS for identification of novel therapeutic agents for treatment of microphthalmiaassociated transcription factor (MiT) renal cell carcinoma (RCC) (AID 1963991); conditions: CellTiter-Glo, 48 h, stronger effect = lower value
Outline: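 Viability of three TFE3-fusion renal carcinoma lines measured by CellTiter-Glo after 48 h treatment with each of 1912 compounds at 11 concentrations. Responses scaled between DMSO (100%) and empty wells (0%) before curve fitting.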

[17] = system: 7G8; experiment: qHTS profiling for inhibitors of Plasmodium falciparum proliferation (AID 504749); note: nearly all actives have a fitted effect of over 60% in size; note: potency is the fitted concentration of half-maximal effect;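 for activity, negative = inhibition: 0% = DMSO vehicle and full inhibition = artemisinin control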; conditions: P. falciparum in erythrocytes, SYBR Green DNA, 72 h; series mostly up to 28.7 µM
Outline: as §1

[18] = measured here: PEO1 parental Z-AUC
[19] = TFE3-RCC UOK109 viability, measured here: UOK109 Z-AUC
[20] = TFE3-RCC viability, measured here: UOK124 Z-AUC
[21] = TFE3-RCC viability, measured here: UOK145 Z-AUC

CC(C)(Oc1ccc(C2CC2(Cl)Cl)cc1)C(=O)O (stereo unspecified)
inactive: Z-AUC [1] -0.348 | activity, negative = inhibition ([2]; parasite line A) -6.79% | activity, negative = inhibition ([2]; parasite line B) 2.45% | Potency [3] | Potency [4] | Potency [5] | Potency [6] | Potency [7] | Potency [8] | Potency [9] | Potency [10] | Potency [11] | Potency [12] | Potency [13] | Potency [14] | Potency [15]
-0.292: Z-AUC ([1]; measured here: PEO4 Z-AUC)
-0.606: Z-AUC [1, 18]

Cc1cn([C@H]2C=C[C@@H](CO)O2)c(=O)[nH]c1=O
0.266: z-score [16, 19]
0.139: z-score [16, 20]
inactive: activity, negative = inhibition ([2]; parasite line A) 2.38% | activity, negative = inhibition ([2]; parasite line B) -3.42% | Potency [3] | Potency [17] | Potency [4] | Potency [5] | Potency [6] | Potency [7] | Potency [8] | Potency [9] | Potency [10] | Potency [11] | Potency [12] | Potency [13] | Potency [14] | Potency [15]
0.201: z-score [16, 21]

Clc1ccccc1C(c1ccccc1)(c1ccccc1)n1ccnc1
-0.849: Z-AUC ([1]; measured here: PEO4 Z-AUC)
inactive: Z-AUC [1] -0.839
-1.06: Z-AUC [1, 18]
active: Potency ([2]; parasite line A) 0.631 µM | Potency ([2]; parasite line B) 0.708 µM | Potency [4] 0.891 µM | Potency [5] 0.178 µM | Potency [6] 0.708 µM | Potency [7] 1 µM | Potency [8] 1.78 µM | Potency [9] 1.78 µM | Potency [10] 0.794 µM | Potency [11] 1.81 µM | Potency [12] 1.44 µM | Potency [13] 4.55 µM | Potency [14] 0.721 µM | Potency [15] 2.28 µM

COc1ccccc1OCCNCC(O)COc1cccc2[nH]c3ccccc3c12 (stereo unspecified)
0.158: z-score [16, 21]
0.499: z-score [16, 19]
0.302: z-score [16, 20]
inactive: Potency [11] | Potency [13] | Potency [15]
active: Potency [17] 8.91 µM | Potency [4] 8.91 µM | Potency [5] 3.98 µM | Potency [7] 12.6 µM | Potency [8] 10 µM

O=c1[nH]cc(F)c(=O)[nH]1
0.136: Z-AUC ([1]; measured here: PEO4 Z-AUC)
inactive: Z-AUC [1] 0.953 | activity, negative = inhibition ([2]; parasite line B) -26.3% | Potency [6]
0.582: Z-AUC [1, 18]
active: Potency [17] 12.6 µM

O=C(c1ccc(F)cc1)C1CCN(CCn2c(=O)[nH]c3ccccc3c2=O)CC1
0.795: z-score [16, 19]
inactive: activity, negative = inhibition ([2]; parasite line A) 5.58% | activity, negative = inhibition ([2]; parasite line B) 9.97% | Potency [3] | Potency [4] | Potency [5] | Potency [6] | Potency [7] | Potency [8] | Potency [9] | Potency [11] | Potency [12] | Potency [13] | Potency [14] | Potency [15]
0.595: z-score [16, 21]
active: Potency [17] 5.01 µM
0.577: z-score [16, 20]

Clc1ccc2c(c1)C(N1CCNCC1)=Nc1ccccc1O2
0.445: z-score [16, 20]
0.826: z-score [16, 19]
inactive: activity, negative = inhibition ([2]; parasite line A) -18.9% | Potency [3] | Potency [8] | Potency [9] | Potency [11] | Potency [13] | Potency [14] | Potency [15]
0.654: z-score [16, 21]

Cc1ccc(-c2cc(C(F)(F)F)nn2-c2ccc(S(N)(=O)=O)cc2)cc1
inactive: Z-AUC [1] 1.19 | Potency [9]
1.1: Z-AUC ([1]; measured here: PEO4 Z-AUC)
0.566: Z-AUC [1, 18]

CCCCc1oc2ccccc2c1C(=O)c1cc(I)c(OCCN(CC)CC)c(I)c1
-0.00161: Z-AUC ([1]; measured here: PEO4 Z-AUC)
-0.649: Z-AUC [1, 18]
active: Potency ([2]; parasite line A) 4.47 µM | Potency ([2]; parasite line B) 2.82 µM | Potency [17] 3.16 µM | Potency [4] 6.31 µM | Potency [5] 3.55 µM | Potency [6] 5.62 µM | Potency [7] 5.01 µM | Potency [8] 10 µM | Potency [9] 8.91 µM | Potency [10] 8.91 µM | Potency [14] 15.1 µM
inactive: Z-AUC [1] -0.673

CC(COc1ccccc1)N(CCCl)Cc1ccccc1 (stereo unspecified)
1.02: Z-AUC [1, 18]
1.15: Z-AUC ([1]; measured here: PEO4 Z-AUC)
active: Potency [17] 12.6 µM
inactive: Z-AUC [1] 1.41 | activity, negative = inhibition ([2]; parasite line A) 7.32% | activity, negative = inhibition ([2]; parasite line B) 2.35% | Potency [3] | Potency [8] | Potency [9] | Potency [10] | Potency [11] | Potency [13] | Potency [15]
